This is an account of results in PubChem BioAssay (EPA / NIEHS).

Assay [1] in a line: Tanguay_ZF_120hpf_CFIN_legacy: (Legacy) Oregon State University Tanguay Lab 120 Hour Post-fertilization zebrafish Assay for Caudal Fin Malformation (AID 2283649). An outline of the steps: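 Embryos were collected from Tropical 5D wild-type adults and dechorionated at 4 hpf. At 6 hpf each was exposed, one per well, at 0.64% DMSO and 28C. At 120 hpf fin morphology was scored; dead embryos were excluded.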

Assay [2] in a line: Tanguay_ZF_120hpf_PIG_legacy: (Legacy) Oregon State University Tanguay Lab 120 Hour Post-fertilization zebrafish Assay for Pigmentation Malformation (AID 2283650). The gist of the method:
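Dechorionated Tropical 5D wild-type embryos, one per well from 6 hpf, statically exposed at 28C in the dark until 120 hpf, 0.64% DMSO final. Pigmentation scored present/absent by brightfield microscopy; dead embryos not scored; fitted versus DMSO.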

Assay [3] is described as follows: Tanguay_ZF_120hpf_CIRC_legacy: (Legacy) Oregon State University Tanguay Lab 120 Hour Post-fertilization zebrafish Assay for Circulatory Malformation (AID 2283651). An outline of the steps:
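Read-out: presence or absence of circulatory malformation at 120 hpf, scored by brightfield microscopy, fitted in the gain-of-signal direction against DMSO baseline. Wild-type 5D larvae were exposed from 6 hpf after enzymatic chorion removal.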

Assay [4] in a line: Tanguay_ZF_120hpf_SWIM_legacy: (Legacy) Oregon State University Tanguay Lab 120 Hour Post-fertilization zebrafish Assay for Swim Bladder Malformation (AID 2283654).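 Also: swim bladder malformation in each larva scored yes or no under brightfield.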 The gist of the method:
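Dechorionated wild-type Tropical 5D zebrafish embryos, one per well from 6 hpf, were statically exposed at 28C until 120 hpf in 0.64% DMSO. Swim bladder malformation scored as present/absent by brightfield microscopy; not scored in dead larvae.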

A short description of assay [5]: Tanguay_ZF_120hpf_TRUN_legacy: (Legacy) Oregon State University Tanguay Lab 120 Hour Post-fertilization zebrafish Assay for Truncated Body (AID 2283655). An outline of the steps:
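5D wild-type larvae; pronase dechorionation; static exposure 6→120 hpf, 28C; DMSO 0.64% final; 5uM trimethyltin chloride positive control. Readout: presence/absence of truncated body, analyzed relative to DMSO.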

The subject of assay [6] is Thyroperoxidase (TPO), gene 54314. The assay is described as follows: CCTE_Simmons_AUR_rTPO: CCTE's Amplex UltraRed Assay for Thyroperoxidase (TPO) Inhibition, Simmons Lab (AID 2283662).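 Also: potency for loss of signal meaning inhibition of peroxidase activity.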 The gist of the method: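 Cell-free peroxidase activity assay using rat thyroid gland microsomes with excess H2O2 (300 uM) and 25 uM Amplex UltraRed. Compounds tested from 5 nM to 87.5 uM; fluorescence measured after 30 min at 37C, analysed relative to DMSO baseline.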

Assay [7] is described as follows: CCTE_Simmons_CellTiterGLO_HEK293T: Viability Assessment in CCTE's Assays for Thyroperoxidase (TPO) Inhibition, Simmons Lab (AID 2283665).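 As to AC50: cells exposed to compound for 24 h before readout; actives reduce ATP signal below DMSO vehicle meaning cytotoxicity.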 The gist of the method: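 HEK293T, 10 000 cells/well, DMEM + 1% FBS; 8-pt titration 5 nM–87.5 uM [final], 0.5% DMSO; 24 hr, 37C, 5% CO2; CellTiter-Glo luminescence; n=3 biological replicates.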
Assay [8] can be described thus: Tanguay_ZF_120hpf_TR_legacy: (Legacy) Oregon State University Tanguay Lab 120 Hour Post-fertilization zebrafish Assay for Touch Response (AID 2283667). An outline of the steps:
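Tropical 5D wild-type zebrafish embryos statically exposed to 120 hpf at 28°C, sealed and dark-covered, 0.64% DMSO final; touch response scored as present/absent by brightfield microscopy at 120 hpf. Trimethyltin chloride 5 uM positive control; dead embryos not scored.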

The nature of assay [9]: CCTE_Padilla_ZF_144hpf_TERATOSCORE: (Legacy) CCTE's 144 Hour Post-fertilization zebrafish Assay Teratoscore, Padilla Lab (AID 2283679; active = hit-call score of the fitted dose curve at least 0.9, where 1 is the maximum; inactive = score below 0.9;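 as to AC50: zebrafish embryos with chorions exposed by immersion from 6-8 hpf to 5 dpf with daily renewal; teratogenicity score from eye scoring of death hatching and malformations at 144 hpf; higher score means more developmental defects relative to DMSO baseline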). The gist of the method: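 Larvae scored by eye at 144 hpf for death, hatching and malformations after a day in clean Hanks'. Before that, daily-renewed exposure at 80 uM (0.4% DMSO, 26C) from roughly 6-8 hpf through 5 dpf, 4 embryos per chemical.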

Assay [10] in a line: Tanguay_ZF_120hpf_ActivityScore_legacy: (Legacy) Oregon State University Tanguay Lab 120 Hour Post-fertilization zebrafish Assay Score for Activity (AID 2283742). The gist of the method:
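Dechorionated Tropical 5D embryos, one per well from 6 hpf, statically exposed to 120 hpf at 28 °C in 0.64% DMSO. Mortality and malformations scored binary by brightfield microscopy; activity score combines 18 endpoints, fitted positively versus DMSO.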

Assay [11] is described as follows: CEETOX_H295R_MTT_cell_viability: Viability Assessment in the CeeTox HT-H295R MTT Assay (AID 2283718; active = hit-call score of the fitted dose curve at least 0.9, where 1 is the maximum; inactive = score below 0.9). An outline of the steps: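 Human H295R adrenal cells, prestimulated 48 h with 10 uM forskolin, were exposed 48 h to chemicals in 0.1% DMSO. Viability was measured in the same wells by MTT (0.5 mg/ml, 4 h, 37 C), absorbance 570/650 nm, as percent of controls.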

The nature of assay [12]: Tanguay_ZF_120hpf_NC_legacy: (Legacy) Oregon State University Tanguay Lab 120 Hour Post-fertilization zebrafish Assay for Notochord and Tail Malformation (AID 2283656). An outline of the steps: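 Dechorionated Tropical 5D wild-type zebrafish embryos, one per well from 6 hpf, statically exposed to 120 hpf at 28C in 0.64% DMSO final. Notochord distortion scored present/absent by brightfield; dead embryos excluded.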

Assay [13] can be described thus: STM_H9_OrnithineISnorm_perc: Stemina devTOX quickPredict H9 human embryonic stem cell (hESC)-based Assay for Ornithine (ORN) Metabolite Biomarker, Normalized (AID 2283712; active = hit-call score of the fitted dose curve at least 0.9, where 1 is the maximum; inactive = score below 0.9;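 also: ornithine released into spent medium during last day measured by mass spectrometry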). An outline of the steps: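 H9 human embryonic stem cells kept pluripotent receive test chemical over 72 h, refreshed daily by media exchange. Media from the closing 24 h is deproteinized and analysed by UPLC-HRMS on an amide column; ornithine signal is scaled to labelled standard and vehicle.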

A short description of assay [14]: STM_H9_OrnCyssISnorm_ratio: Stemina devTOX quickPredict H9 human embryonic stem cell (hESC)-based Assay for Ornithine (ORN):Cystine (CYSS) Ratio (AID 2283714). The gist of the method:
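Undifferentiated H9 hESCs exposed 72 h, media and compound replaced every 24 h; final 24-h conditioned media deproteinized and analysed by UPLC-HRMS against C13 spike-ins. Value is the internal-standard-normalized ORN/CYSS ratio versus 0.1% DMSO.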

Read-out in assay [15]: solute carrier (SLC22A6), SLC22A6 (gene 9356)
Description: LTEA_HepaRG_SLC22A6: Life Technologies and Expression Analysis (LTEA) Assay for solute carrier (SLC22A6) using HepaRG (AID 2283653; active = hit-call score of the fitted dose curve at least 0.9, where 1 is the maximum; inactive = score below 0.9). The note with it: mRNA level, 48 h; actives raise or lower the signal. The gist of the method:
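This endpoint tracks SLC22A6 mRNA induction or suppression in human HepaRG cultures after 48 h dosing, concentrations reaching 100 uM. Values derive from bidirectional fitting against DMSO controls.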

Read-out in assay [16]: solute carrier (SLC10A1), SLC10A1 (gene 6554)
The assay is described as follows: LTEA_HepaRG_SLC10A1: Life Technologies and Expression Analysis (LTEA) Assay for solute carrier (SLC10A1) using HepaRG (AID 2283657; active = hit-call score of the fitted dose curve at least 0.9, where 1 is the maximum; inactive = score below 0.9). The note with it: mRNA level, 48 h; actives raise or lower the signal. The gist of the method: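 HepaRG cells (single lot) exposed 48 h in serum-free induction medium, 8-point half-log series from 100 uM top in 0.5% DMSO, duplicate. SLC10A1 mRNA by qRT-PCR normalised to ACTB, GAPDH, POLR2A; bidirectional fit versus DMSO.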

Read-out in assay [17]: matrix metalloproteinase-1 (MMP1), MMP1 (gene 4312)
Description: LTEA_HepaRG_MMP1: Life Technologies and Expression Analysis (LTEA) Assay for matrix metalloproteinase-1 (MMP1) using HepaRG (AID 2283658; active = hit-call score of the fitted dose curve at least 0.9, where 1 is the maximum; inactive = score below 0.9). The note with it: mRNA level, 48 h; actives raise or lower the signal. The gist of the method:
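Bidirectional concentration-response fitting relative to 0.5% DMSO gives the endpoint, derived from MMP1 mRNA levels (qRT-PCR) in human HepaRG cells treated 48 h with chemicals up to 100 uM.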

Read-out in assay [18]: Cytochrome P450 (CYP24A1_1), CYP24A1 (gene 1591)
The assay is described as follows: LTEA_HepaRG_CYP24A1_1: Life Technologies and Expression Analysis (LTEA) Assay for Cytochrome P450 (CYP24A1_1) using HepaRG (AID 2283671; active = hit-call score of the fitted dose curve at least 0.9, where 1 is the maximum; inactive = score below 0.9). The settings on record: mRNA level, 48 h; actives raise or lower the signal. An outline of the steps:
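Differentiated human HepaRG cells in serum-free induction medium, exposed 48 h in duplicate to eight half-log concentrations from 100 uM top, 0.5% DMSO. Transcript measured by TaqMan qRT-PCR, normalised to ACTB, GAPDH, POLR2A; bidirectional fitting versus DMSO.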

“And” between values parts separate entries of the source, which are not always exact repeats. Equal values may be shown once. Records with an inconclusive call do not appear. The source made the active and inactive calls. The calls were made as follows, unless noted: active = hit-call score of the fitted dose curve at least 0.9, where 1 is the maximum; inconclusive = response in the unintended direction; inactive = score below 0.9.

A word on the AC50: it is the midpoint of the concentration-response curve, whichever way the signal moves. For the molecule `CCC(C)(C)c1ccc(O)c(C(C)(C)CC)c1`, the result in [1], in assay [2], in assay [3], in [4], in assay [5] and in assay [8] was inactive. Besides, the molecule was classed as inactive in assay [10]. The AC50 in assay [6] is 4.15 µM (active); in [7], 847 nM (active); in [9], 4.87 µM (active) and 4.82 µM (active).
In the case of `Cn1sc(Cl)cc1=O`, the outcome in assay [1], in [2], in [4] and in assay [11] was inactive. Further, the AC50 in assay [9] was 14.9 µM (active); in [10], 39.8 µM (active).
Regarding `O=C(Nc1ccc2[nH]ccc2c1)c1cc2cc(F)ccc2n1Cc1cccc(F)c1`, the result in assay [1], in assay [2], in assay [3], in assay [4], in assay [5] and in assay [12] was inactive. For the same molecule, the molecule was called inactive in assay [8], in [11] and in [10]. Further, the AC50 in assay [6] was 1.62 µM (active); in [7] it was 753 nM (active); in assay [13] it was 3.5 µM (active); in assay [14] it was 1.28 µM (active).
For the molecule `CC(C)(C)CC(C)(C)c1ccc(O)cc1`, the outcome in [1], in [4], in assay [5], in assay [12], in assay [8] and in assay [10] was inactive. In addition, the figures for the AC50 in assay [6], in assay [7] and in [9] were 11.6 µM (active), 9530 nM (active) and 4.55 µM (active), respectively.
In the case of `CN(C)N=O`, the molecule was called inactive in assay [1], in assay [3], in [5], in assay [12], in assay [8] and in assay [9]. Moreover, the molecule was classed as inactive in assay [10].
Consider `Oc1cccc2cccnc12`, for which the result in [1], in assay [2], in [3], in assay [15], in [12] and in assay [16] was inactive. Moreover, the molecule was classed as inactive in [17], in [8] and in [18]. Moreover, the AC50 in assay [6] is 18.4 µM (active) and 15.9 µM (active); in [7], 15.8 µM (active) and 53.8 µM (active); in [9] it was 4.78 µM (active); in assay [10], 39.6 µM (active).
As for `O=C1C2(Cl)C3(Cl)C4(Cl)C(Cl)(Cl)C5(Cl)C3(Cl)C1(Cl)C5(Cl)C24Cl` (stereo unspecified), the call in assay [1], in assay [2], in assay [3] and in assay [12] was inactive. Besides, the AC50 in assay [5] is 15.2 µM (active); in assay [8] it was 34.8 µM (active); in assay [9], 3.4 µM (active); in assay [10], 71 µM (active).
In the case of `Cc1ccccc1N`, the molecule was classed as inactive in assay [1], in [2], in assay [3], in assay [4], in assay [5] and in assay [12]. For the same molecule, the result in assay [7], in assay [8] and in assay [10] was inactive. Besides, the AC50 in [6] was 2.19 µM (active) and 2.51 µM (active).
